TDP1 cell CPT – DT40-hTDP1 cell growth loss with CPT | chicken DT40 Tdp1-/-;hTDP1 cells + 20 nM CPT, ATP luminescence, 48 h | Potency, µM (titrated, usually from 46.2 µM), most hits filed as inhibitors | 420,000 tested, 12% active; further: nearly all actives have a fitted effect of over 55% in size
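Chicken DT40 Tdp1-/- cells complemented with human TDP1, 400 cells/well, exposed to compounds plus 20 nM camptothecin for at least 48 h at 37 C; viability read as ATP content by CellTiter-Glo luminescence.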
TDP1 cell noCPT – qHTS for Inhibitors of human tyrosyl-DNA phosphodiesterase 1 (TDP1): qHTS in cells in absence of CPT | 420,000 tested, 15% active | DT40 Tdp1-/- hTDP1 cells, no CPT, ATP luminescence, 48 h | Potency, µM (titrated, usually from 46.2 µM), usual class: inhibitors | AID 686978, 2013; further: nearly all actives have a fitted effect of over 55% in size
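Readout: luminescence from CellTiter-Glo after 30 min in the dark at RT. Cells: DT40 Tdp1-/- with stable hTDP1, 400/well. Exposure: compounds alone, ≥48 hr, 37 °C.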
Gal4-VP16 FLuc – counter-screen for ROR gamma inhibitors: Gal4-VP16 reporter | Drosophila S2 Gal4-VP16 UAS-luciferase, luminescence, 20 h | 310,000 tested, 3.5% active | Potency, µM (top dose mostly 53.6 µM), hits mostly inhibitors;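 further: Gal4-VP16 expression switched on by copper sulfate through the metallothionein promoter; nearly all actives have a fitted effect of over 50% in size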
RORgamma inh – inhibitors of mouse ROR gamma transcriptional activity. P51450. Drosophila S2 Gal4-RORgamma UAS-luciferase reporter, 20 h. Potency, µM (series often up to 53.6 µM), hits mostly inhibitors. 310,000 tested, 5.4% active. AID 2551; further: nearly all actives have a fitted effect of over 60% in size
Target sequence (P51450 whole entry, looked up, the tested form may be a part): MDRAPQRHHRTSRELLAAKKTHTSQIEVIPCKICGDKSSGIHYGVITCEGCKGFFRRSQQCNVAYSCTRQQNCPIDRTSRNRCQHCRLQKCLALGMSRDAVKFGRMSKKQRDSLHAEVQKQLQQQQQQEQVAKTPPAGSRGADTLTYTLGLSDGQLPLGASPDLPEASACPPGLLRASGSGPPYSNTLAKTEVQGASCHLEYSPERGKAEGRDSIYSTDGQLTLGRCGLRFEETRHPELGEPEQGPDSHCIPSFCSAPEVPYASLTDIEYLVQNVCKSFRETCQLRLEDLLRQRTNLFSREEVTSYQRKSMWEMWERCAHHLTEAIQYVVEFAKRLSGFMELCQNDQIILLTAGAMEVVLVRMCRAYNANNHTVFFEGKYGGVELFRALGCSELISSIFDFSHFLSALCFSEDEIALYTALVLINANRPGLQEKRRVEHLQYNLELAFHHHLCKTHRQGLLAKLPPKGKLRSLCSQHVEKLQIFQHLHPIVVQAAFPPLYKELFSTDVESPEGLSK
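Luminescence from a UAS-regulated Photinus luciferase reporter in stably transfected Drosophila Schneider cells is measured; decreased signal marks ROR gamma inhibition. Fusion expression is induced by 700 uM copper sulfate for 20 hr.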
TDP1 inh – TDP1 (human) enzyme inhibition | Q9NUW8 | recombinant TDP1, AlphaScreen DNA substrate cleavage | Potency, µM (titrated, usually from 130 µM), hits mostly inhibitors | 350,000 tested, 0.28% active | AID 485290; further: nearly all actives have a fitted effect of over 40% in size
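Enzyme-compound mixtures sat 15 min at room temperature, followed by a 5 min reaction with 15 nM final substrate and 10 min with AlphaScreen beads. Recombinant human Tdp1 was used at 1 nM final.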
Large screens that a line does not name were inactive. This is a sample that favours compounds with a hit; in the whole collection about 19% have one here. The call rests on the fitted dose curve; in most records, active means well fitted curve in the direction sought with a large enough effect; inconclusive means small, poorly fitted or top-dose-only effect, or another doubt; inactive means no such curve, though single readings can be large; an effect the other way counts as inactive or inconclusive.

CC(C)OCCCNC(=O)c1cccc(NC(=O)c2ccccc2)c1	TDP1 cell noCPT inconclusive
CC(C)N(C(=O)CSc1nnc(Cn2nnc3ccccc32)n1C)C(C)C	none
CCn1c(O)c(/C=C/C=C/C=Nc2ccccc2)sc1=S	TDP1 cell CPT inconclusive, TDP1 cell noCPT 25.9µM
O=C(C[n+]1cc(-c2ccccc2)n2c1CCC2)c1cccs1	none
N#Cc1c(N)nc2c3c(sc(=N)c2c1N)NC(=O)CC3c1c(F)cccc1Cl (centres undefined)	TDP1 cell CPT inconclusive, TDP1 cell noCPT 6.5µM, RORgamma inh inconclusive
O=C(CCNS(=O)(=O)c1ccccc1C(F)(F)F)N1CCCCCCC1	none (no result: Gal4-VP16 FLuc, RORgamma inh)
NC(=O)CC(NC(=O)c1ccccc1)c1ccc(NC2CCCC2)c([N+](=O)[O-])c1 (centres undefined)	TDP1 cell CPT 4.6µM, TDP1 cell noCPT 18µM
Cc1c(NC(=O)C2CCCNC2=O)c(=O)n(-c2ccccc2)n1C (centres undefined)	none
Cc1ccc2nc(-c3ccc(C)o3)c(Nc3ccccc3)n2c1	TDP1 cell CPT 3.5µM, TDP1 cell noCPT 4.5µM (no result: Gal4-VP16 FLuc, RORgamma inh)
Cc1cc(C)c2oc(-c3cccc(NC(=O)COc4ccccc4Cl)c3C)nc2c1	TDP1 cell noCPT inconclusive (no result: Gal4-VP16 FLuc, RORgamma inh)
CCn1cc(CNC(=O)c2ccc3nc(Cc4ccccc4F)oc3c2)cn1	TDP1 cell CPT 12µM, TDP1 cell noCPT 12µM, Gal4-VP16 FLuc inconclusive
COCCCn1cc(CN2CC(N3CCSCC3)CS2(=O)=O)nn1 (centres undefined)	none (no result: Gal4-VP16 FLuc, RORgamma inh, TDP1 inh)
O=C(Cc1cccc2ccccc12)NN=Cc1ccc2c(c1)CCC2	TDP1 cell CPT inconclusive, TDP1 cell noCPT 20.6µM (no result: Gal4-VP16 FLuc, RORgamma inh, TDP1 inh)
COc1ccc(NC(=O)Nc2nc(C(N)Cc3ccc(C(F)(F)F)cc3)cs2)cc1 (centres undefined)	TDP1 cell CPT inconclusive, TDP1 cell noCPT 16µM (no result: Gal4-VP16 FLuc, RORgamma inh, TDP1 inh)
Oc1cc2c(cc1O)[C@@H](c1ccccc1)CNCC2	TDP1 cell CPT inconclusive, TDP1 cell noCPT inconclusive
Cc1cc(C)nc(Sc2ccc(/C=C(\C#N)C(N)=O)o2)n1	none
Cc1ccc(C)c(N2CCN(C(=O)c3ccc4c(c3)N(Cc3ccc(F)cc3)C(=O)c3ccccc3S4=O)CC2)c1 (centres undefined)	TDP1 cell CPT 18µM, TDP1 cell noCPT 10µM (no result: Gal4-VP16 FLuc, RORgamma inh)
Cc1cc2c(cc3c(SCC(=O)Nc4cccc(Cl)c4C)nnc(C)n32)o1	TDP1 cell CPT inconclusive, TDP1 cell noCPT inconclusive (no result: Gal4-VP16 FLuc, RORgamma inh)
Cc1ccc(S(=O)(=O)N2CCCC(C(=O)NCC3COCCO3)C2)cc1 (centres undefined)	none
COC(=O)c1ccc(/C=C/C(=O)c2ccc(OC)cc2)cc1	TDP1 cell CPT inconclusive, TDP1 cell noCPT 16.4µM
NCC(=O)NCC(=O)NC[C@H]1O[C@@H](n2ccc(=O)[nH]c2=O)[C@H](O)[C@@H]1O	none (no result: Gal4-VP16 FLuc, RORgamma inh, TDP1 inh)
Cc1nc(C)c(-c2csc(Nc3ncccc3C)n2)s1	TDP1 cell noCPT inconclusive
Cc1cc(C)[n+](C)c2ccccc12	none (no result: Gal4-VP16 FLuc, RORgamma inh, TDP1 inh)
Cc1ccc(S(=O)(=O)N/N=C/c2c(F)cccc2Cl)cc1	TDP1 cell CPT 16µM, TDP1 cell noCPT inconclusive
O=C(NCc1ccccn1)NC12CC3CC(CC(C3)C1)C2	none
CCOc1ccc(NS(=O)(=O)c2ccc3[nH]cc(C(=O)NC4CCCC4)c(=O)c3c2)cc1	none (no result: Gal4-VP16 FLuc, RORgamma inh)
O=C(Nc1ccc2c(c1)OCCO2)c1cccc2nc3ccccc3nc12	TDP1 cell CPT 23µM, TDP1 cell noCPT 15µM
O=C(Cc1ccc([N+](=O)[O-])cc1)NCc1ccccn1	TDP1 cell CPT 4.61µM, TDP1 cell noCPT 2.91µM, RORgamma inh inconclusive
COC(=O)c1ccc(OCC(O)CN(CC(C)C)CC(C)C)cc1 (centres undefined)	TDP1 cell CPT inconclusive, TDP1 cell noCPT 29.1µM, RORgamma inh inconclusive
O=C(Nc1ccc2c(c1)OCCO2)c1ccccc1Cl	none (no result: Gal4-VP16 FLuc, RORgamma inh, TDP1 inh)
CCOc1ccccc1C(=O)OCC(=O)NCCNC(=O)COC(=O)c1ccccc1OCC	none
Cc1ccc(CNS(=O)(=O)c2ccc3c(c2)C(C)(C)C(=O)N3C)cc1	none (no result: TDP1 inh)
Cc1nn(CCC(=O)NNC(=S)NCC(C)C)c(C)c1Br	TDP1 cell CPT 7.3µM, TDP1 cell noCPT 6.5µM, Gal4-VP16 FLuc 1.4µM, RORgamma inh 0.71µM
CC(=O)c1cccc(NC(=O)c2ccc3c(Cl)c4c(nc3c2)CCCC4)c1	TDP1 cell CPT inconclusive, TDP1 cell noCPT 23µM, Gal4-VP16 FLuc inconclusive, RORgamma inh inconclusive
CCOC(=O)N1CCN(C(=O)c2ccc3nc(SCc4ccc(F)cc4)n(C)c3c2)CC1	TDP1 cell CPT 23µM, TDP1 cell noCPT 21µM, RORgamma inh inconclusive
OC1CCCN(Cc2ccc3ccc4cccc5ccc2c3c45)C1 (centres undefined)	TDP1 cell CPT inconclusive, TDP1 cell noCPT 21µM
O=C(CN1CCCC1)N1c2ccccc2Sc2ccccc21	none
Cc1c(Cl)cccc1N1C(=O)C2ON(c3ccccc3)C(c3cccnc3)C2C1=O (centres undefined)	none
COc1cccc(-c2cc(C(F)(F)F)n3ncc(C(=O)N4CCc5ccccc5C4)c3n2)c1	TDP1 cell CPT 16µM, TDP1 cell noCPT 18µM
COc1ccc(CCN(Cc2ccccn2)C(=S)Nc2cccc(C)c2)cc1OC	RORgamma inh 10µM

Bioassay records (PubChem)
